Source: PubChem
Pf Dd2 inh: blocks in vitro growth of P. falciparum Dd2 | actives 4.3% (n = 120,000) | Potency, µM (doses to about 28.9 µM), for the others: at the top dose activity, negative = inhibition, usual class: inhibitors | P. falciparum Dd2 growth, SYBR Green, 72 h | AID 1347417; active means well fitted inhibition curve with a large enough effect;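 further: plate controls were DMSO vehicle for no effect and reference drug for full effect; nearly all actives have a fitted effect of over 65% in size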
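Readout: SYBR Green fluorescence, 485 nm excitation, 535 nm emission, after ~16 h lysis at 37C. Before that, Dd2-infected red cells (2.5% hematocrit) grew 72 h with compound, 29 uM top final concentration.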
Starred values were filed as active, the others as inactive; i = inactive; [ ] = remark or other dose. Many of the other results were omitted from the sample, so hits are more common in it than they were. Potency means the concentration at half of the fitted maximal effect.

SMILES	Pf Dd2 inh
COc1ccc(CCN2C(=O)c3[nH]nc(-c4ccccc4O)c3C2c2ccccc2)cc1 (centres undefined)	8.9µM*
CC(C)Cc1cc(C[C@@H]2C[C@H](NC(=O)C3CCCC3)C2(C)C)no1	i
COc1ccc(C2Cn3cnc(C(=O)N4CCC(C(=O)Nc5ccccc5F)CC4)c3CO2)cc1 (centres undefined)	11µM*
Cn1cnc(C(=O)N2[C@@H]3CC[C@H]2CC(NC(=O)c2ccncc2)C3)c1 (some centres undefined)	22%
Cc1noc(C)c1-c1cc2cc(C(C)C)oc2c(-c2cccc(CO)c2)n1	-6%[44.1 µM]
O=C(NCC1CCN(c2cc(-c3ccccc3)[nH]n2)CC1)c1ccc[nH]1	-25%
COc1ccc(CSc2nc3ccncc3n2CC(=O)Nc2ccc(C)c(F)c2)cc1	i
N#Cc1ccc(CN2C[C@@H](CO)[C@H](c3ccncc3)C2)cc1	12%
O=C1c2c(nc(CNc3ccc(F)cc3)n2Cc2ccccc2)NCCN1CCN1CCCCC1	i
CCCn1ccc2sc(C)c(C(=O)NCc3ccc(F)cc3)c2c1=O	-9%
Cc1ccc(Cl)cc1N1CCN(C(=O)CCSCc2ccccc2F)CC1	i
COc1ccc(CNC(=O)CC2CCCCN(Cc3ccccc3)C2=O)cc1 (centres undefined)	i
CO[C@H]1[C@H](NC(=O)Cc2ccccc2)c2ccccc2C12CCNCC2	-6%
CN(Cc1ccc(C(F)(F)F)cc1)C1CCc2ccccc21 (centres undefined)	-8%[44.1 µM]
Cc1cccnc1NCCNc1nc(C(C)C)nc2c1cnn2C	-25%
COC(=O)c1c(NC(=O)c2ccc(S(=O)(=O)N(C)C3CCCCC3)cc2)sc2c1CCN(C)C2	8.9µM*
Cc1ccc(C(=O)N2CCCC3(C2)C(=NC2CCCCC2)NC(=O)N3c2cccnc2)cc1 (centres undefined)	3%
Cc1cc(OCC(O)CN2CCN(c3cccc(Cl)c3)CC2)ccc1Cl (centres undefined)	-5%
O=[S+]([O-])(c1cccs1)N1CCCN(c2nc3ncccc3o2)CC1	-27%
CCc1c(C)sc2c1CCN(Cc1ccccc1)C2c1ccccc1 (centres undefined)	4.5µM*
Cc1noc(C2CCCCCN2C(=O)NCC(C)C)n1 (centres undefined)	16%
COc1ccc(C(=O)Nc2ccc3c(c2)CN(Cc2cc(F)cc(F)c2)C(=O)C(C)O3)cc1 (centres undefined)	-14%
O=C(Cc1ccncc1)N1CC(F)(F)C[C@H]1c1nc(C2CC2)no1	-16%
CCOc1ccc(-c2cn3c(n2)sc2cc(C(=O)NCCC4=CCCCC4)ccc23)cc1	7.1µM*
COc1ccccc1OCC(=O)c1ccc2c(c1)N(CCCC(=O)N1CCOCC1)C(=O)CO2	i
SMILES	Pf Dd2 inh
CCc1ccc(CNC(=O)c2ccc(CSc3nc4ccncc4n3Cc3ccccc3)cc2)cc1	10µM*
COc1cccc(OCc2nc3c(n2Cc2ccccc2)C(=O)N(Cc2cccc(Cl)c2)CCN3)c1	13µM*
CNC(=O)N1C[C@@H](CN(C)C)[C@H](NS(=O)(=O)c2cc(F)ccc2C)C1	-9%
O=C1NCCCCCN(C(=O)CC2CCCCC2)[C@@H]2C[C@@H](C(=O)N3CCc4ccccc4C3)C[C@H]12	7.1µM*
Cc1nc2c(c(=O)n1C)CCN(C(=O)NCc1ccco1)CC2	-7%
COc1ccccc1N1CCN(C(=O)[C@H]2O[C@H](CCN3CCN(c4ccccc4)CC3)CC[C@@H]2O)CC1	i
O=C1N(CCc2ccccc2)CCOC12CCN(Cc1ccc(F)c(Cl)c1)CC2	-10%[44.1 µM]
O=S(=O)(c1ccc2c(c1)OCCO2)N1CCC2(CCNCC2)C1	-4%
O=C(O)C1CC2(CCN(C(=O)c3ccccc3N3CCCC3)CC2)CN1 (centres undefined)	2%
Cc1ccc(CSc2nnc(-n3c(=O)c(C#N)cc4c(=O)n5cc(C)ccc5nc43)s2)cc1	32%
CC1=C(C(=O)Nc2cccnc2)C(c2ccc(Cl)cc2)n2nc(-c3ccccc3)nc2N1 (centres undefined)	i
CCc1nncn1C1CCN(S(=O)(=O)c2cc(Cl)ccc2OC)CC1	i
Clc1ccc(-c2nnc([C@H]3CCN(Cc4ccccc4)C3)o2)cc1	3%[44.1 µM]
O=C(NCCc1c[nH]c2ccccc12)[C@@H]1C[C@H]2C(=O)NCCCCCCN(C(=O)c3ccco3)[C@H]2C1	1.1µM*
COc1ccc(NC(=O)c2ccc(CN3C(=O)NC4(CCOCC4)C3=O)cc2)cc1OC	1%
C[C@@H]1CN(C2CCN(Cc3cnn(C)c3C3CC3)CC2)C[C@H](C)O1	1%
O=C(Nc1ccccc1Cl)N1CCC2(CC1)Oc1ccccc1C(=O)N2Cc1ccc(F)cc1	14µM*
CN(C)C(=O)C1CN(C(=O)c2ccc3c(c2)OCO3)CC12CCOCC2 (centres undefined)	2%
COCCOc1ccc(C(=O)N[C@@H]2CN(C(=O)Nc3cccc(C(F)(F)F)c3)CCC[C@H]2O)cc1	i
NC(=O)NCC(=O)N[C@H]1CC[C@H](Nc2nccc(-c3ccncc3)n2)C1	-27%
Cc1ccccc1CN1CCC(CN(Cc2cccnc2)C(=O)C2CC=CCC2)CC1 (centres undefined)	i
COc1ccc(C(C)=O)cc1CSc1nc(Nc2ccc(F)c(F)c2)c2ccccc2n1	11µM*
Cc1ccc(CNC(=O)C2CCN(c3cn[nH]c(=O)c3)C2)cc1 (centres undefined)	0%
Cc1c(C(=O)Nc2ccc(F)cc2)sc2nc[nH]c(=O)c12	15%
Cn1cnc(C(=O)N2CCCN(S(=O)(=O)c3ccccc3)CCC(=O)NCC2)c1	-6%
SMILES	Pf Dd2 inh
CCS(=O)(=O)c1c(Nc2cc(C)ccc2C)sc(C(=O)c2ccccc2)c1N	-21%
CNc1oc(-c2ccc(COc3ccc(C)cc3)o2)nc1C#N	-16%
Cc1ccc(-c2nc3c(c(SCc4ccc(Br)cc4)n2)Cc2c(CO)cnc(C)c2O3)cc1	-1%
CC1CCN(c2nc3c(S(=O)(=O)c4ccccc4)nnn3c3ccsc23)CC1	10%
Cc1ccc(C2(O)CCN(C(=O)C(=O)c3cccnc3)CC2)nc1	-7%
COCCNC(=O)c1nc(-c2ccc(OC)cc2)c2ccccn12	6%
COCCC(=O)N1CCC(n2c(C)cnc2C2CC2)CC1	-3%
CCC(=O)Nc1cc(C(=O)NCc2ccc(N3CCN(C)CC3)cc2)c2ccc(C)nc2c1	10µM*
O=C(NCc1cccs1)c1nc(-c2cccnc2)c2cnccn12	11µM*
O=C(c1cccs1)N(Cc1cccnc1)c1nc2c(F)cc(F)cc2s1	i
CCN(CC)C(=O)C(NC(=O)c1ccc(OC)cc1)C1CCN(C(C)=O)CC1 (centres undefined)	11%
CCC(=O)N1CCc2cc(Br)cc(S(=O)(=O)CCC(=O)Nc3cccc(Cl)c3)c21	7.1µM*
O=C(NCCN1CCCCC1)C1Cn2cccc2C(=O)N1Cc1cccnc1 (centres undefined)	3%
COC(C(=O)Nc1ccnn1C1CCN(C(=O)C2CCC2)CC1)c1ccccc1 (centres undefined)	-2%
COc1cccc(C(=O)Nc2nc3nc(-c4ccccc4)cc(=O)n3[nH]2)c1	21%
